PubChem BioAssay (Tox21)
Where “and” joins values, the source holds several entries; their conditions need not be identical. Equal values may be shown once. Inconclusive results are not listed. A structure can be active in one record and inactive in another. Calls of active or inactive are those of the source. Calls follow the shape of the full dose curve.

Each compound was assayed against Retinoic acid receptor RXR-alpha (Homo sapiens) (UniProt P19793) (assay: qHTS assay to identify small molecule agonists of the RXR signaling pathway (AID 1159527; also: nearly all actives have a fitted effect of over 35% in size)). Conditions: HEK293T RXRa-UAS-bla, beta-lactamase ratio, 16 h; series mostly up to 76.8 µM; activation: at the top concentration.
Description: U.S. Tox21 Program National Center for Advancing Translational Sciences [NCATS] NIH Chemical Genomics Center [NCGC] U.S. Environmental Protection Agency [EPA] National Institutes of Environmental Health Sciences [NIEHS] National Toxicology Program [NTP] U.S. Food and Drug Administration [FDA] Tox21 Assay Overview: The Retinoid X receptor (RXR), a nuclear hormone receptor expressed in liver, spleen, placenta, epidermis, central nervous system. These receptors are able to form homo and heterodimers with other nuclear receptors and due to this heterodimerizing ability, RXR functions as master regulators producing diverse physiological effects. Three subtypes of RXR exist; alpha, beta and gamma. Retinoid X receptor alpha (RXR-alpha) has potential roles in metabolic signaling pathways, skin alopecia, dermal cysts, cardiac development, insulin sensitization etc. Therefore screening environmental chemicals on RXR-alpha signaling can be used for the studies focused on such therapeutic applications. For quantification of RXR-alpha ligands signaling, GeneBLAzer RXR alpha-UAS-bla HEK 293T (Life Technologies, Carlsbad, CA) cells containing a beta-lactamase reporter-gene under control of Retinoid X receptor-alpha response element were used to screen Tox21 10K library.
Tox21 Assay Protocol Summary: RXR-alpha HEK 293T cells were dispensed at 2,000 cells/6 uL of assay medium containing 2% charcoal-stripped FBS using a Multidrop Combi (ThermoFisher Scientific, Waltham, MA) dispenser. The assay was performed in black wall/clear-bottom 1536-well plates (Greiner Bio-One North America Inc. Monroe, NC). 9-cis retinoic acid was used as a positive control in the agonist mode screen. After the assay plates were incubated at 37 C and 5% CO2 for 5 hr, 23 nL of compounds dissolved in DMSO, positive controls or DMSO only were transferred to the assay plate by a Pintool station (Kalypsys, San Diego, CA). The assay plates were incubated at 37 C and 5% CO2 for 16 hr. One uL of LiveBLAzer B/G FRET substrate (Life Technologies) was added using a Flying Reagent Dispenser (Aurora Discovery, San Diego, CA) and the plates were incubated at room temperature for 2 hr. Fluorescence intensity (405 nm excitation, 460/530 nm emission) was measured using an Envision plate reader (PerkinElmer, Shelton, CT).
% is scaled to controls: 0 for no effect and ±100 for the full control effect; potency is read from the fitted curve at half-maximal effect.

Retinoic acid receptor RXR-alpha (Homo sapiens), sequence (P19793 whole entry, looked up): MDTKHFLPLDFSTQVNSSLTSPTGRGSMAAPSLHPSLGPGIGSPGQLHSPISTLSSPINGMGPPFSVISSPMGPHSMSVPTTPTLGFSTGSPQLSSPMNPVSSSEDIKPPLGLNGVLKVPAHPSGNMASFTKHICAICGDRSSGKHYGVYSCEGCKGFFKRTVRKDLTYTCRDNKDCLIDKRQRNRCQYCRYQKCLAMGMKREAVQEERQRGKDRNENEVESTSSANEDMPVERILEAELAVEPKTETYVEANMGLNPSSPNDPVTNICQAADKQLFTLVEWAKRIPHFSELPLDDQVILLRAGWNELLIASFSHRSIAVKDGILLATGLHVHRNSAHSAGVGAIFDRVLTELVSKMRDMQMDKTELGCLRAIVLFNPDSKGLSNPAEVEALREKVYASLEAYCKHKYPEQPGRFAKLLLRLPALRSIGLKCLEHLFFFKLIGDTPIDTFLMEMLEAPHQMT

Q: With `CNC1(C)C2CCC(C2)C1(C)C` (stereo not given) as the compound, how does the “activation” value read?
A: 8.6% [at 35.3 µM] (inactive)

Q: `O=C(OCc1ccccc1)c1ccc(O)cc1` was tested. Which Potency did it give?
A: inactive

Q: Which “activation” value does the source give for `NNCCc1ccccc1` here?
A: -1.52% [at 35.3 µM] (inactive)

Q: Which “activation” value does the source give for `Cc1cc(C2(c3cc(C)c(O)cc3C)OS(=O)(=O)c3ccccc32)c(C)cc1O` here?
A: 12.8% (inactive)

Q: How did the activation turn out when `NC(Cc1ccc(Cl)cc1)C(=O)O` (stereo not given) was run?
A: -0.301% [at 0.29 µM] (inactive)

Q: `Nc1cc(S(=O)(=O)O)cc2cc(S(=O)(=O)O)cc(O)c12` was tested. Which Potency did it give?
A: inactive and 24.5 µM (active)

Q: For `Cc1ccnc2c1NC(=O)c1cccnc1N2C1CC1`, which Potency is on record?
A: 11.4 µM (active) and inactive

Q: How did the “activation” value turn out when `CC(=O)N[C@@H](CS)C(=O)O` was run?
A: -1.55% [at 35.3 µM] (inactive)

Q: How did the “activation” value turn out when `CC(C)(C)NCC(O)COc1ccccc1OCC1CCCO1` (stereo not given) was run?
A: 4.42% [at 35.3 µM] (inactive)

Q: With `CC(=O)Nc1ccc(C(=O)CCl)cc1` as the compound, how does the Potency read?
A: 11 µM (active)

Q: Which Potency does the source give for `O=c1n(CC2CO2)c(=O)n(CC2CO2)c(=O)n1CC1CO1` (stereo not given) here?
A: 3.89 µM (active)

Q: With `Oc1ccc(Cl)cc1Cc1cc(Cl)ccc1O` as the compound, how does the Potency read?
A: inactive

Q: Which Potency does the source give for `C=C(C)C(=O)O` here?
A: inactive

Q: Which “activation” value does the source give for `C=C(C)C1CC=C(C)C(OC(C)=O)C1` (stereo not given) here?
A: 13.4% (inactive)

Q: `CCC(C)(Oc1ccc(C2(c3ccc(OC(C)(CC)C(=O)O)cc3)CCCCC2)cc1)C(=O)O` (stereo not given) was tested. Which “activation” value did it give?
A: 3.36% [at 35.3 µM] (inactive)

Q: For `O=C(O)CP(=O)(O)O`, which “activation” value is on record?
A: -13.8% [at 35.3 µM] (inactive)

Q: For `BrC1CCC(Br)C(Br)CCC(Br)C(Br)CCC1Br` (stereo not given), which “activation” value is on record?
A: -13.1% (inactive)

Q: For `CCCCN(CCO)CCCC`, which “activation” value is on record?
A: 5.5% (inactive)

Q: How did the “activation” value turn out when `O=C(O)c1cc(Cl)cc(Cl)c1` was run?
A: -0.0592% (inactive)

Q: Which “activation” value does the source give for `CO[Si](OC)(OC)c1ccccc1` here?
A: 0.326% (inactive)

Q: For `c1ccc2c(c1)CCCC2C1=NCCN1` (stereo not given), which “activation” value is on record?
A: 6.59% [at 35.3 µM] (inactive)

Q: With `OCC(CO)N[C@H]1C[C@](O)(CO)[C@@H](O)[C@H](O)[C@H]1O` as the compound, how does the “activation” value read?
A: 9.06% [at 35.3 µM] (inactive)

Q: How did the “activation” value turn out when `CCN1CCCC1CNC(=O)c1cc(S(=O)(=O)CC)c(N)cc1OC` (stereo not given) was run?
A: 3.74% [at 35.3 µM] (inactive)

Q: Which “activation” value does the source give for `O` here?
A: 16.8% (inactive)

Q: `OCCN1CCNCC1` was tested. Which Potency did it give?
A: inactive

Q: How did the “activation” value turn out when `C#CC(C)(CC)OC(=O)c1ccccc1C(=O)O` (stereo not given) was run?
A: -1.61% [at 35.3 µM] (inactive)

Q: How did the “activation” value turn out when `[Cl][In]([Cl])[Cl]` was run?
A: 3.31% (inactive)

Q: With `O=C1NCC2(CCN(CCc3ccccc3)CC2)O1` as the compound, how does the “activation” value read?
A: 0.211% [at 35.3 µM] (inactive)

Q: With `CCn1c2ccccc2c2cc(N)ccc21` as the compound, how does the “activation” value read?
A: -18.5% (inactive)

Q: `O=C(Oc1ccccc1)c1ccccc1O` was tested. Which Potency did it give?
A: inactive

Q: For `NC(N)=NC(=O)Cc1c(Cl)cccc1Cl`, which “activation” value is on record?
A: 8.21% [at 35.3 µM] (inactive)

Q: Which Potency does the source give for `CC(COc1ccccc1)N(CCCl)Cc1ccccc1` (stereo not given) here?
A: inactive

Q: `CC(=O)CC(=O)Nc1ccc2[nH]c(=O)[nH]c2c1` was tested. Which “activation” value did it give?
A: 0.961% (inactive)

Q: For `CC[C@@H](N)CO`, which “activation” value is on record?
A: 8.28% (inactive)

Q: For `CC1=C(C=O)C(C)(C)CC=C1`, which “activation” value is on record?
A: 2% (inactive)

Q: `O=C(Cl)c1cccc(C(=O)Cl)c1` was tested. Which “activation” value did it give?
A: 8.44% (inactive)

Q: How did the “activation” value turn out when `COc1nc(C)nc(Cl)c1NC1=NCCN1` was run?
A: 2.85% [at 35.3 µM] (inactive)

Q: `CC1COc2c(N3CCN(C)CC3)c(F)cc3c(=O)c(C(=O)O)cn1c23` (stereo not given) was tested. Which “activation” value did it give?
A: 4.66% [at 35.3 µM] (inactive)

Q: With `c1ccc2n[nH]nc2c1` as the compound, how does the Potency read?
A: inactive

Q: For `C/C=C/c1ccc(OCC)c(O)c1`, which Potency is on record?
A: inactive
